Results on nine compounds are retold here after PubChem BioAssay (NCI).

Compounds without any hit were thinned out: in the full panel of roughly 83,000, 20% have a hit.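 Activity criterion: percent growth below 10, measured after cells in 96-well plates were exposed to a single compound concentration for 48 hours.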 A number with no mark means an inactive call. Active and inactive are the calls of the source.

What all share (assay): NCI-60 one-dose screen, 48 h (100 = growth as untreated, 0 = no growth, -100 = all killed)
Settings in all cases: 10 µM unless noted

In experiment [1] the test system is HCT-15 colon.
The test system of experiment [2] is HT29 colon.
In experiment [3] the test system is SNB-75 CNS.
Experiment [4] deals with SNB-19 CNS.
Experiment [5] concerns U251 CNS.
The subject of experiment [6] is SK-MEL-5 melanoma.
The subject of experiment [7] is UACC-62 melanoma.
Experiment [8] has as its system LOX IMVI melanoma.
Experiment [9] has as its system SK-MEL-28 melanoma.
Experiment [10] concerns EKVX NSCLC.
The subject of experiment [11] is SN12C renal.
Experiment [12] concerns UO-31 renal.
The subject of experiment [13] is TK-10 renal.
Experiment [14] relates to ACHN renal.
In experiment [15] the test system is CAKI-1 renal.
In experiment [16] the test system is A498 renal.
Experiment [17] concerns CCRF-CEM leukemia.
For experiment [18], the system named is MOLT-4 leukemia.
For experiment [19], the system named is SK-MEL-2 melanoma.

`Cn1cc(-c2cc3ncnc(Nc4ccc(CC(=O)Nc5cc(C(C)(C)C)on5)cc4)c3s2)cn1`: the growth in experiment [1] is 18.6%; in [2], 27.4%; in experiment [3], 54%; in experiment [4] it was 86.1%; in [5], 54.2%; in experiment [6] it was 52.1%. Further, the growth in experiment [7] is 30%; in experiment [8], 25.8%; in [9] it was 44%; in [10] it was 60.2%; in experiment [11] it was 15.4%; in experiment [12], 11%. The growth is 17.8% in experiment [13]; 14.1% in [14]; 9.29% (active) in experiment [15]; -18.6% (active) in [16]; 10.8% in [17]; 17.4% in experiment [18].

In the case of `O=c1[nH][n+](-c2ccc(Br)cc2)no1`, the growth in experiment [1] is 33.5%; in experiment [2], 90%; in [3], 77.1%; in experiment [4], 77.8%; in experiment [5], 73.3%; in [6], 57.8%. Further, the growth in experiment [7] is 9.27% (active); in experiment [8], 7.47% (active); in [9], 61.2%; in [19], 55.8%; in experiment [10], 60.8%; in [11], 66.7%. In addition, the growth is 22.7% in experiment [12]; 63.8% in experiment [13]; 37.8% in [14]; 18.5% in [15]; 93.8% in [16]; 55.1% in [17]. Also, the growth in [18] is 41.5%.

For the compound `O=C(/C=C/c1cccc2ccccc12)c1ccc(NC(=O)c2ccccc2CN2C(=O)c3ccccc3C2=O)cc1`, the growth was 54.2% in [1]; 41.7% in experiment [2]; 61.2% in [3]; 76.7% in [4]; 64.5% in experiment [5]; 87.9% in experiment [6]. For the same compound, the growth in experiment [7] is 69.3%; in experiment [9], 96.7%; in [19] it was 95.5%; in [10] it was 81.4%; in experiment [11] it was 80.3%; in [13], 100%. Further, the growth is 73% in experiment [14], 37.9% in [15], 88.5% in [16] and 39.7% in experiment [17].

`COc1cc(CCCO)c(OC)c(OC)c1OC`: the growth in experiment [1] is 110%; in [2], 108%; in experiment [3] it was 86.9%; in experiment [4], 96.1%; in experiment [5], 101%; in [6], 109%. In addition, the growth is 94.8% in [7]; 98.1% in [8]; 109% in experiment [9]; 105% in [10]; 99.6% in experiment [11]; 90.4% in experiment [12]. For the same compound, the growth in experiment [13] was 109%; in experiment [14], 106%; in experiment [15], 92.3%; in experiment [16], 83.6%; in experiment [17], 108%; in experiment [18], 110%.

Regarding `Cc1ccc(C(=O)NN2C(=O)CSC2c2cccc([N+](=O)[O-])c2)cn1` (stereo not drawn), the growth is 109% in [1]; 104% in experiment [2]; 84.6% in experiment [3]; 93.2% in experiment [4]; 95.6% in [5]; 104% in experiment [6]. Besides, the growth in experiment [7] was 98.1%; in experiment [8], 90%; in experiment [9] it was 124%; in experiment [19], 100%; in [10] it was 98.7%; in [11], 96.6%. Further, the growth in [12] was 14.9%; in experiment [13], 98.3%; in experiment [14], 92.2%; in experiment [16] it was 100%; in [17], 90.8%; in experiment [18], 105%.

Turning to `COc1ccc(-c2[nH]c3ccc(OC)cc3c2/C=C(\C#N)S(=O)(=O)c2ccccc2)cc1`, the growth was 22.6% in [1]; 13.2% in experiment [2]; 8.92% (active) in [3]; 31.1% in [4]; 24.8% in [5]; -25.5% (active) in experiment [6]. The growth in [7] was 22%; in experiment [8] it was 36.4%; in experiment [19], 82.6%; in experiment [10], 36.8%; in experiment [11], 44.4%; in experiment [12] it was 42.2%. Also, the growth was 45.7% in experiment [13]; 41.4% in experiment [14]; 74.5% in experiment [15]; -5.52% (active) in experiment [16]; 2.56% (active) in experiment [17]; 17.6% in [18].

In the case of `COc1cccc(OC)c1C(=O)N[C@@H]1C(=O)N2[C@@H]1SC(C)(C)[C@@H]2C(=O)O`, the growth in experiment [1] was 108%; in experiment [2] it was 98.9%; in experiment [3], 98.9%; in [4], 107%; in [5], 106%; in experiment [6], 105%. Besides, the growth in [7] was 109%; in experiment [8], 100%; in [9] it was 105%; in [19], 101%; in experiment [10], 104%; in experiment [11] it was 97.7%. Further, the growth is 84.9% in [12]; 106% in experiment [13]; 98.4% in experiment [14]; 94.2% in [15]; 121% in [16]; 99.8% in [17]. Besides, the growth in [18] is 94.6%.

Take `CNCCCNc1nc2ccccc2c2c(=O)c3cc(OC)ccc3sc12`: the growth in [1] was 57.5%; in experiment [2] it was 4.95% (active); in experiment [3], 72.6%; in [4] it was 79.3%; in [5] it was 48.3%; in experiment [7] it was 99.3%. Moreover, the growth in experiment [8] is -38.1% (active); in experiment [9], 103%; in experiment [19], 113%; in [10], 87.4%; in experiment [11], 78.4%; in experiment [12] it was 52.4%. For the same compound, the growth in experiment [13] is 98.8%; in experiment [14], 70.5%; in experiment [15], 61.7%; in [16], 56.5%; in experiment [17], 11.9%; in experiment [18], 48.3%.

`CCCCCCn1c(-c2ccc(C(=O)O/N=C(\N)c3ccc4c(c3)OCO4)cc2)nc(-c2ccccc2)c1-c1ccccc1`: the growth in [1] is 7.82% (active); in experiment [2], 36.3%; in [3] it was -6.91% (active); in experiment [4], 55.3%; in [5], 8.25% (active); in experiment [6], 62%. For the same compound, the growth is 48.1% in experiment [7]; -95.1% (active) in [8]; 59.1% in experiment [9]; 70.9% in experiment [19]; -33.5% (active) in experiment [10]; -7.53% (active) in [11]. Besides, the growth was -89.2% (active) in experiment [12]; -9.77% (active) in experiment [13]; -88.2% (active) in experiment [14]; -21.3% (active) in experiment [15]; 37.2% in experiment [16]; -34.4% (active) in experiment [17]. Moreover, in experiment [18], the growth is 0.83% (active).
